Assay results from the supplement of paper PMC11219838.
A number with no mark means an inactive call.

test system: Meloidogyne hapla J2; experiment: proportion of mobile M. hapla J2 relative to DMSO control (fraction of DMSO control); higher = more viable, less nematicidal, active = 0.7 or less; conditions: 60 µM; 5 days; temperature: 20 °C
Procedure: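 DODA library (846 commercial 1,3,4- and 1,2,4-oxadiazole compounds plus commercial nematicide controls) screened at a single dose of 60 µM (0.6% DMSO) in 96-well plates, two biological replicates. Read-outs: C. elegans N2 L1 survival/reproduction score at day 6, 20 °C (0: 0-10 worms, 1: 11-20, 2: 21-50, 3: >50, 4: overgrown/starved). C. elegans daf-2 dauer, D. dipsaci and M. hapla J2 mobility at day 5, 20 °C, and P. penetrans mobility at day 5, 20 °C, each relative to DMSO controls. M. hapla egg hatching at day 12, 25 °C, relative to the mean of 8 DMSO wells on the same plate.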

Point of comparison: COc1ccccc1OCc1nc(-c2ccc(Br)cc2)no1, “proportion of mobile M. hapla J2” value 1.04. Against it:
- c1ccc(COc2cccc(-c3nc(-c4ccccn4)no3)c2)cc1 — lower, 1.03
- O=C(CSc1nnc(-c2cccnc2)o1)c1ccc(Br)cc1 — the same, 1.04
- O=C(CSc1nnc(-c2ccco2)o1)Nc1cccc(Cl)c1Cl — lower, 0.866
- COc1ccccc1-c1nnc(SCC(=O)Nc2ccccc2Cl)o1 — lower, 0.973
- Cc1ccccc1-c1nc(-c2ccccc2Cl)no1 — lower, 0.985
- Cc1ccc(-c2noc(COc3cc(C)ccc3C)n2)cc1 — lower, 0.994
- Clc1cc(Br)ccc1OCc1nc(-c2ccccn2)no1 — lower, 1.01
- COc1ccc(CC(=O)Nc2ccc(-c3noc(-c4ccccc4Br)n3)cc2)cc1 — higher, 1.08
- O=C(CSc1nnc(-c2ccccc2)o1)Nc1ccccc1C(F)(F)F — lower, 0.918
- CCOc1ccccc1-c1nc(-c2cccc(C)c2)no1 — lower, 0.982
- CCN(CC)C(=O)CSc1nnc(-c2ccc(Br)cc2)o1 — the same, 1.04
- Cc1cccc(-c2noc(COc3ccc(Cl)cc3)n2)c1 — the same, 1.04
- CC(C)(C)NC(=O)CSc1nnc(-c2ccc(C(C)(C)C)cc2)o1 — lower, 1.02
- COc1ccc(-c2nnc(SCc3ccc(C#N)cc3)o2)cc1 — lower, 0.942
- CCNC(=O)c1ccccc1-c1nc(-c2ccccc2)no1 — lower, 0.908
- CC(=O)Nc1ccc(-c2nc(-c3ccccc3)no2)cc1 — lower, 0.961
- Cc1ccc(NC(=O)CSc2nnc(-c3ccccc3)o2)cc1C — lower, 0.983
- COc1ccc(Cl)cc1-c1noc(COc2ccc(Cl)cc2)n1 — lower, 0.964
- COc1ccc(-c2noc(-c3ccc(Cl)cc3Cl)n2)cc1 — the same, 1.04
- CCOc1ccc(NC(=O)CSc2nnc(-c3ccccc3Cl)o2)cc1 — lower, 0.974
- CC1CCN(C(=O)CSc2nnc(-c3cccc(Cl)c3)o2)CC1 — lower, 1.02
- Cc1ccccc1-c1nc(-c2cccc(NC(=O)c3cccs3)c2)no1 — lower, 0.959
- C#CCOc1ccc(-c2nc(-c3ccccc3)no2)cc1 — higher, 1.06
- c1ccc(-c2noc(COc3cccc4ccccc34)n2)nc1 — lower, 0.936
- Cc1cccc(OC(C)c2nc(-c3cccnc3)no2)c1 (stereo not given) — lower, 0.994
- O=C(CSc1nnc(-c2ccc(Br)cc2)o1)OCc1ccccc1 — lower, 1.02
- Fc1cccc(-c2nc(-c3ccccc3)no2)c1 — lower, 0.867
- Cc1ccc(OCc2nc(-c3cccnc3)no2)cc1C — lower, 1.02
- COc1ccc(Cl)cc1-c1noc(-c2ccc(Cl)cc2)n1 — lower, 0.906
- Ic1ccc(OCc2nc(-c3ccncc3)no2)cc1 — lower, 1.01
- Cc1ccc(C)c(OCc2nc(-c3cccnc3)no2)c1 — the same, 1.04
- COc1ccc(-c2nnc(SCC(=O)c3ccc(C)o3)o2)cc1 — lower, 1
- Clc1ccc(OCc2nc(-c3ccccc3)no2)c(Cl)c1 — lower, 0.796
- COc1ccc(-c2noc(-c3ccc(C)c(C)c3)n2)cc1 — lower, 0.807
- Clc1ccc(CSc2nnc(-c3ccccc3)o2)c(Cl)c1 — lower, 1.03
- CC(C)Oc1ccc(-c2nc(-c3ccncc3)no2)cc1 — lower, 1
- Cc1cccc(-c2noc(-c3ccccc3Br)n2)c1 — lower, 0.99

In the case of COc1ccc(-c2noc(COc3ccc(C4CCCCC4)cc3)n2)cc1, the “proportion of mobile M. hapla J2” value is reported as 0.62 (active).
For Clc1cccc(-c2nc(-c3cccnc3)no2)c1, the “proportion of mobile M. hapla J2” value was 0.312 (active).
